# Assay outcomes from PubChem.
# Dicer inh: blocks human Dicer maturation of pre-miR-21; cat-ELCCA pre-miR-21 Dicer processing, chemiluminescence; active compounds read high; z-score at 25 µM; actives 6% (n = 47,000); AID 1347074; in the data active = z-score above about 3, passing the limit was not always enough;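 also: plate controls were vehicle for no effect and no enzyme for full effect; higher signal means more uncleaved substrate so more Dicer inhibition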
# * marks the source's active call; other numbers are inactive results. Only a selection was taken, and hits are over-represented in it overall.
SMILES,Dicer inh
Nc1ncc(-c2nnnn2-c2ccc(F)cc2)c(C(F)(F)F)n1,1.8
CCOC(=O)c1c(C)oc2ccc(NS(=O)(=O)c3cccs3)cc12,-0.75
Cc1ccc(N2C(=O)CC(=O)N(c3ccc(C)c(C)c3)C2=S)cc1C,0.05
CCOC(=O)CNC(=O)c1ccc(Cl)cc1,-0.21
CSc1ccc(CNc2ncc(-c3ccc(Br)cc3)n2C)cc1,2.7
CC(=N\Nc1c(Cl)cc(Cl)cc1Cl)/C(=N\O)C(=O)Nc1ccccc1,3*
Cc1cccc(Cn2c(=O)oc3ccc(C)cc32)c1,-0.24
CC(C)c1ccc(NC(=S)NNC(=O)NC(=O)c2csc([N+](=O)[O-])c2)cc1,4.7*
Cn1nc(C(C)(C)C)cc1NC(=O)Nc1ccc(OCc2ccccc2)cc1,4.3*
CN(C)NC(=O)c1ccc(Oc2cc(Cl)cc(Cl)c2)o1,0.28
O=C(O)c1coc2c1/C(=N/N1CCCCC1)CCC2,0.82
COc1cc(C2C(C#N)=C(N)Oc3cc(O)ccc32)ccc1OCc1ccccc1 (centres undefined),1.8
COc1ccc(C2CC(=O)C3=C(C2)Nc2ccccc2NC3c2ccc(Cl)cc2)cc1 (centres undefined),2
COc1ccc(-c2noc(-c3cc(OC)cc(OC)c3)n2)cc1,2.2
CC12CCC(C1)C(C)(C)C2NC(=O)C1CCC1 (centres undefined),0.41
N/C(=N\OC(=O)Nc1ccc(Cl)cc1)c1ncc([N+](=O)[O-])s1,-2.5
C/C(Nc1ccccc1C)=C1/CCOC1=O,4*
CCCc1nn2c(=O)c(NC(=O)c3ccc(F)cc3)cnc2s1,-0.23
C#CCN1C(=O)C(=O)c2cc(Br)ccc21,4.3*
O=C(Nc1ccc2c(c1)OCCO2)c1cc2ccccc2o1,0.46
O=c1c2ccccc2nc(SCc2c(Cl)cccc2Cl)n1CC1CC1,0.98
Cc1cc(C)c2nc(Nc3nc(C)cc(=O)[nH]3)nc(C)c2c1,1.5
Cc1ccc(CC2CC(=O)N(c3ccc(C(=O)O)cc3)C2=O)cc1 (centres undefined),2.3
CCOC(=O)NC(=O)C(=CNc1sc(C)c(C)c1C(=O)OCC)C(=O)NC(=O)OCC,-0.22
CCOC(=O)CSc1nnnn1-c1ccccc1,3.7*
SMILES,Dicer inh
CCOC(=O)Oc1ccc2c(=O)c(-c3ccc(OC)c(OC)c3)c(C(F)(F)F)oc2c1,1.7
Cc1ccc(S(=O)(=O)Nc2ccc(N(C)S(=O)(=O)c3ccc(C)cc3)cc2)cc1,0.4
CC(=O)OCC12c3ccccc3C(COC(C)=O)(c3ccccc31)C1C(=O)N(c3ccccc3)C(=O)C12 (centres undefined),0.93
O=C(C1=C(O)C(=O)N(CCCN2CCOCC2)C1c1cccnc1)c1ccco1 (centres undefined),-0.25
COc1cccc(=O)c2c(C)n(-c3ccc(C(=O)O)cc3)c(C)c12,2.1
O=C(O)CC1(CC(=O)NCC2COc3ccccc3O2)CCCCC1 (centres undefined),-0.26
COc1ccc(-c2nc(-c3cccnc3)no2)cc1,1.8
CC1=C(C(=O)OC(C)C)C(c2ccc(F)c(Br)c2)CC(=O)N1 (centres undefined),0.6
COC(=O)C1=C(C)NC2=C(C(=O)CC(C)(C)C2)C1c1ccc(OCc2ccccc2)cc1OC (centres undefined),-0.23
Oc1ccccc1C1CCCCC1c1ccccc1 (centres undefined),4.7*
CCOc1ccc2c(c1)-c1c(sn(-c3ccc(OC)cc3)c1=S)C(C)(C)N2,6.7*
COc1ccc2[nH]c(=O)c(-c3noc(-c4ccccc4C)n3)cc2c1,0.08
CCOCCOC(=O)COc1ccc2c(=O)c(Oc3cc(C)ccc3C)coc2c1,3.4*
CCc1ccc(S(=O)(=O)Nc2cccc(S(N)(=O)=O)c2)cc1,-0.66
CN(C)c1ccc(C2Nc3ccccc3NC3=C2C(=O)CC(c2ccccc2)C3)cc1 (centres undefined),5.1
O=C(Nc1ccc(F)cc1F)N1CCN(Cc2ccccc2)CC1,3*
Cc1ccc(S(=O)(=O)NCc2ccc3c(c2)OCO3)cc1C,0.26
CN(Cc1ccccc1)C(=O)Nc1ccccc1,3.7*
COC(=O)c1cc(C)nc(Sc2ccccc2NC(=O)c2ccc(OC)cc2)n1,-2
CC1(C)CCC(=O)N(c2ccc(OC(F)(F)F)cc2)C1=O,2
COC(=O)c1ccc(CSc2ccccc2NC(=S)Nc2cccc(C(F)(F)F)c2)o1,4.4*
CSc1scc(-c2cccc(C(F)(F)F)c2)c1C#N,-2.5
CCCS(=O)(=O)c1csc(C(=O)OC)c1-n1cccc1,-0.28
CCCCN1C(=O)C(O)(CC(=O)c2c(C)n[nH]c2C)c2cc(Br)ccc21 (centres undefined),2.1
CCOC(=O)c1cnc(Nc2ccc(OC(F)(F)F)cc2)nc1C(F)(F)F,-0.47
SMILES,Dicer inh
COc1ccc(-c2nnc(-c3ccncc3)o2)cc1,-0.79
CCOC(=O)Oc1ccc2c(c1)C(C)=CC(C)(C)N2,0.43
CCOC(=O)NC(Nc1ccc(F)cc1F)(C(F)(F)F)C(F)(F)F,1.1
CCN(CC)CCn1c(=O)c(Cc2ccc(OC)cc2)nc2ccccc21,-1.2
Cc1ccc(S(=O)(=O)Nc2ccc(O)c(S(=O)(=O)c3ccc(C)cc3)c2)cc1,4*
Cc1c(C(=O)Nc2ccccc2)cc(C(C)(C)C)n1-c1ccccc1,1.3
O=C(CSc1nc2ccccc2nc1N1CCCC1)Nc1ccc(Br)cc1,2.3
Cc1cccc(NC(=O)/C=C/C(=O)O)c1,-0.11
N#CC(=Nc1ccc(F)cc1F)C1=C(O)c2ccccc2C1=O,-3.2
Cc1noc(NC(=O)c2ccc(C(F)(F)F)cc2)c1[N+](=O)[O-],4.6*
O=C1Sc2ccc(S(=O)(=O)Nc3ccc4oc(=O)sc4c3)c3cccc1c23,11*
O=c1[nH]c(=O)n(CCc2ccccc2)c2nc[nH]c12,0.05
COCCOC(=O)C1=C(C)NC2=C(C(=O)CCC2)C1c1ccc(C)cc1 (centres undefined),-0.58
CCSCCOC(=O)C1=C(C)NC2=C(C(=O)CC(C)(C)C2)C1c1coc2ccccc2c1=O (centres undefined),-0.49
O=C(Oc1ccc2oc(=O)sc2c1)c1ccc(Br)cc1,-0.22
Fc1cccc(Cl)c1Cn1nnc(-c2cc(C(F)(F)F)cc(C(F)(F)F)c2)n1,0.81
COc1ccc(C2CC(=O)C3=C(C2)Nc2ccccc2N(C(=O)C2CC2)C3c2cccnc2)cc1OC (centres undefined),-0.58
O=C(CSc1cc(C(F)(F)F)nc2ccccc12)NNC(=O)c1ccc(Cl)cc1,0.54
Cc1ccnc(NC(c2ccc(C)s2)c2ccc3cccnc3c2O)c1 (centres undefined),0.85
Brc1cccc(C2Nc3cccc4cccc(c34)N2)c1,5.2*
O=C1NC(=S)S/C1=C\c1ccc([N+](=O)[O-])s1,-0.38
c1ccc(-c2nnc(Sc3c4c(nc5ncnn35)CCC4)n2-c2ccccc2)cc1,1.9
Cn1nc(CC(=O)Nc2nncs2)c2ccccc2c1=O,-1.5
